Bioassay records (PubChem BioAssay)
p-CIP stab down = p/CIP-EGFP fusion destabilizers, primary screen, fluorescence, F442A cells; Q05BA5; 16 h; decrease of EGFP signal, % at 10 µM; 0.01% of 290,000 active; AID 1984, 2009;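 active means EGFP signal decrease of at least 30% at 10 µM or well 3 SD below plate mean, unless failing retest; inactive means the rest, including hits failing retest or dose response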
FAS-TE inh = FAS thioesterase domain inhibitors, primary screen, biochemical, fluorescence intensity, uHTS. inhibition, % at 15 µM. recombinant FAS-TE, OMFH fluorogenic substrate, fluorescence endpoint. 0.67% of 360,000 active. Fatty acid synthase (Homo sapiens), P49327;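 active means compounds whose normalised, plate-corrected inhibition of enzyme fluorescence in the single-dose primary screen is 50% or more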;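 further: 0% = DMSO with enzyme and 100% = substrate without enzyme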
Target sequence (P49327 whole entry, looked up, the tested form may be a part): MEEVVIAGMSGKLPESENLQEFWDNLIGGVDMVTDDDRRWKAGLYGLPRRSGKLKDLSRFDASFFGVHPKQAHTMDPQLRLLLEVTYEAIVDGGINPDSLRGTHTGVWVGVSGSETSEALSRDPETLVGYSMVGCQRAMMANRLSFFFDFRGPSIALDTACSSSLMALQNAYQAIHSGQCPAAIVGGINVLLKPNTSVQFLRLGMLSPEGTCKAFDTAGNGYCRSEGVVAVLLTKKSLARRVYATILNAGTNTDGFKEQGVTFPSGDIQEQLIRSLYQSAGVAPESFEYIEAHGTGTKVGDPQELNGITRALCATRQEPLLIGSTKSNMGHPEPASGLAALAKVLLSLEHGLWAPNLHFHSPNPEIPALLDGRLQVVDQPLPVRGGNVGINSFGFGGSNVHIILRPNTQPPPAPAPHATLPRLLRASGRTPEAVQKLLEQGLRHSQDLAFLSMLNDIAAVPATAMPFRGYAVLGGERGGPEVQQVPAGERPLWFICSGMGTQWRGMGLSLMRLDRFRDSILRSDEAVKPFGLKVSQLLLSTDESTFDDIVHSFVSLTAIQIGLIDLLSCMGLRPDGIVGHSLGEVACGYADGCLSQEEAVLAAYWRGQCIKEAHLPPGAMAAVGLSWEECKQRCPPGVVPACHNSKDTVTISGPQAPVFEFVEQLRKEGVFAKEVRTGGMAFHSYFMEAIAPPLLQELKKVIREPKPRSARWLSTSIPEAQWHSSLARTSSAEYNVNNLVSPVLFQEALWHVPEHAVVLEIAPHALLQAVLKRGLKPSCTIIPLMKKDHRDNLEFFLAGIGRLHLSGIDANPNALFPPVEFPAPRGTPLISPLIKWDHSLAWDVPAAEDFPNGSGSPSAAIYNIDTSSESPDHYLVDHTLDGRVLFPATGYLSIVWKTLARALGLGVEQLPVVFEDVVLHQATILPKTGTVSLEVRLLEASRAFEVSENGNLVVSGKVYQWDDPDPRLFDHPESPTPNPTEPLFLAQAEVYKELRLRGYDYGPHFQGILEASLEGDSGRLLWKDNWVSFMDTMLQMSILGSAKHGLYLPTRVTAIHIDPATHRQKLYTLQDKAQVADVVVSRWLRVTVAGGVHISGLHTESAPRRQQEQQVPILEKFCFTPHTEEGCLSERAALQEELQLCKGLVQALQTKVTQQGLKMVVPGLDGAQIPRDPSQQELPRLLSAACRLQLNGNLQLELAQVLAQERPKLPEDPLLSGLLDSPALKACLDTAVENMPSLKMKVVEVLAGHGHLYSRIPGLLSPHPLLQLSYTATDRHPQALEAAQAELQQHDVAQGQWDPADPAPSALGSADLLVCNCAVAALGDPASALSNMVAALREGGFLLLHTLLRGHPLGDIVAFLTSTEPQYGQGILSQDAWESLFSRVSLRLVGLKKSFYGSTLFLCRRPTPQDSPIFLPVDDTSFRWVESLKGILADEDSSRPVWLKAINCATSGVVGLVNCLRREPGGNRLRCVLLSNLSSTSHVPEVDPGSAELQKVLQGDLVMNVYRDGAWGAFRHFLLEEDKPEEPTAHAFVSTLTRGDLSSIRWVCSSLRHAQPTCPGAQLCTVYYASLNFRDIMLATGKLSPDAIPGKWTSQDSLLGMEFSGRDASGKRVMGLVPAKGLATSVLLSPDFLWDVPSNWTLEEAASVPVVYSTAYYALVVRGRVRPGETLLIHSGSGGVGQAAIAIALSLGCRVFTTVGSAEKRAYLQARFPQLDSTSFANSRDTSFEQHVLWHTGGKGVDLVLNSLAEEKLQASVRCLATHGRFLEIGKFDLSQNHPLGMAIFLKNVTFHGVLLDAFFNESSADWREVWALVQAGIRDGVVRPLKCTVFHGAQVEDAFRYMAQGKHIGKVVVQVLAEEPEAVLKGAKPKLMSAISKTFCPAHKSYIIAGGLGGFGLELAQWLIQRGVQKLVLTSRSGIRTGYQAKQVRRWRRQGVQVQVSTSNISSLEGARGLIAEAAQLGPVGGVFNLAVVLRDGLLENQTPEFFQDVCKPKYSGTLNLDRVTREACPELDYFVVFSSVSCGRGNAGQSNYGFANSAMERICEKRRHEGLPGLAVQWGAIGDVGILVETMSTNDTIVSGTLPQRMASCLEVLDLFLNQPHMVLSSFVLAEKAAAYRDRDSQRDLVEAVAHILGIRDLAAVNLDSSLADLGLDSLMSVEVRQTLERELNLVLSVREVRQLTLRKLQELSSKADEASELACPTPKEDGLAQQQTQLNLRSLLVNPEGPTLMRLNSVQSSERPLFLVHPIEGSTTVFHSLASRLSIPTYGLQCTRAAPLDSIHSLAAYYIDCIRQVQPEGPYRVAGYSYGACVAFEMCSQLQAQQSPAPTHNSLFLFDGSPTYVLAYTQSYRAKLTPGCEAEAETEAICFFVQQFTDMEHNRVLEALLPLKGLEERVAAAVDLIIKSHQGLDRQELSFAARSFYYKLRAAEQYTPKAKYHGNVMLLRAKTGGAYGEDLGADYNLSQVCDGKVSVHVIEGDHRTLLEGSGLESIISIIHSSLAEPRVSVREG
MIN6 prolif = inducers of MIN6 beta-cell proliferation, primary screen, ATP luminescence, uHTS; MIN6 cells proliferation, ATPlite luminescence, 48 h; cells starved in 0.2% serum; 100% = growth in 10% serum; proliferation, % at 10 µM; 0.29% of 330,000 active; AID 2380, 2010;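 active means compounds whose signal lies at least 3.5 SD above the mean of all wells on their plate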;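 further: 0% = DMSO-treated cells in low-serum medium and 100% = 10% serum control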
MPTP block = mitochondrial permeability transition pore inhibitors, primary screen, biochemical, isolated mouse mitochondria, absorbance; inhibition, % at 10 µM; 1.4% of 360,000 active; Ca2+ swelling absorbance, 30 min;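 active means inhibition of 50% or more, scaled per plate between neutral and stimulator controls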;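 further: 0% = DMSO wells given calcium and 100% = 1 mM EGTA wells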
GRIN3A LBD mod = binders of NR3A ligand-binding domain, primary screen, biophysical, differential scanning fluorimetry, uHTS; NR3A LBD differential scanning fluorimetry, Tm shift; 0% = protein alone, 100% = glycine-bound protein; Tm shift relative to glycine control, % at 25 µM; Glutamate receptor ionotropic, NMDA 3A (GRIN3A) ligand-binding domain; 2.5% of 340,000 active;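 active means melting temperature shift of at least 10% of the positive control shift, at one fixed dose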
* hit, by the source's call; / = no result shown. Most compounds without a hit are left out; they make up all but 4.1% or so of the library.

SMILES | p-CIP stab down | FAS-TE inh | MIN6 prolif | MPTP block | GRIN3A LBD mod
COc1cccc(/C=N/NC(=O)CCCC(=O)Nc2ccc(Br)cc2)c1 | -12 | -4 | 0 | 0 | 20*
Oc1ccc(-c2nc3ccccc3s2)c(O)c1 | 3 | 8 | -1 | 11 | 39*
CN(Cc1cccc(F)c1)C(=O)Cc1ccc(S(=O)(=O)N2CCOCC2)s1 | / | -2 | 3 | -3 | 5
CC(C)NC(=O)C1(C)CN(S(C)(=O)=O)CC(=O)N1C1CCN(Cc2ccccc2)CC1 (stereo unspecified) | / | / | / | -2 | /
COc1ccc(C2CC(c3ccncc3)=NN2c2ccc(S(N)(=O)=O)cc2)cc1 (stereo unspecified) | / | 2 | / | -2 | -3
CC(C)C[C@@H](CN1CCCC1CN1C(=S)NC[C@@H]1Cc1ccc(O)cc1)N1C[C@H](Cc2ccccc2)N(CC2CCCCCC2)C1=S (stereo partly specified) | / | -144 | / | 3 | 12*
CCOC(=O)Nc1ccc2c(c1)Nc1ccccc1S2 | -31 | 27 | -6 | 12 | 12*
CC(=O)c1ccc(S(=O)(=O)Nc2cccc(-c3ccc4nncn4n3)c2)cc1 | -7 | 0 | 0 | 2 | -1
CCOC(=O)c1c(-c2ccc(C)cc2)csc1NC(=O)/C(C#N)=C/c1ccc(O)c(OC)c1 | -206 | -5 | / | 11 | 20*
N#Cc1cc(C(=O)c2ccccc2O)cn(-c2nccs2)c1=O | -8 | -39 | / | 46 | -2
c1ccc(-c2cn3c(n2)-c2ccccc2C3)cc1 | 0 | -10 | 0 | 2 | 13*
CC1CCC(NC(=O)C2CCN(S(=O)(=O)c3cccc4nonc34)CC2)CC1 (stereo unspecified) | -3 | -3 | 0 | 2 | -2
COc1ccc2cc(CCNC(=O)c3cc4ccccc4o3)c(=O)[nH]c2c1 | -4 | 7 | -4 | -2 | 21*
COc1ccc(/C=C/c2nc(N)nc(-c3ccccc3O)n2)cc1OC | 4 | 37 | 1 | -1 | 28*
O=C(C[C@@H]1C/C=C/CC[C@H](Cc2ccc(F)cc2)C(=O)OC[C@@H](Cc2ccccc2)NC1=O)N[C@H](CO)Cc1ccccc1 | / | 9 | -6 | 0 | -9
CCCCn1c(N)c(N(C)C(=O)C2CCCC2)c(=O)[nH]c1=O | / | -8 | -1 | -1 | 15*
COC(=O)[C@]12CCCCC=C1N(Cc1cccc3ccccc13)C(=O)[C@H](CC(=O)NCC13CC4CC(CC(C4)C1)C3)C2 | / | 24 | / | -1 | /
Cc1nc2c(-c3ccccc3)c(C)nn2c(C)c1CCC(=O)NCc1ccco1 | -20 | 2 | -3 | -1 | 0
COc1ccc(C(C(=O)NC(C)(C)C)n2c(-c3ccc(-c4ccccc4)cc3)nc3ccccc32)cc1 (stereo unspecified) | / | / | / | 1 | /
C[C@H]1CN([C@@H](C)CO)C(=O)c2cccc(NC(=O)Nc3ccc(C(F)(F)F)cc3)c2O[C@@H]1CN(C)C(=O)Nc1ccc(F)cc1 | / | 45 | -6 | 0 | 21*
Cc1ccc(OCC(=O)N/N=C\c2ccc(-c3cccc(C(=O)O)c3)o2)c(C)c1 | 5 | 0 | -2 | 3 | 12*
CC1CCCC(NC(=O)C2CCC(CNc3c(N4CCCCC4)c(=O)c3=O)CC2)C1C (stereo unspecified) | 10 | 1 | -3 | 1 | -1
Cc1nc(C)c(-c2csc(Nc3cccc(O)c3)n2)s1 | -12 | 3 | -4 | 3 | 20*
CC(C)(C)c1ccc(-c2noc(-c3ccno3)n2)cc1 | -14 | 14 | -1 | 1 | 12*
Cc1onc(-c2ccccc2)c1C(=O)Nc1sc2c(c1C#N)CCC(C)C2 (stereo unspecified) | -4 | 32 | -4 | 8 | -1
SMILES | p-CIP stab down | FAS-TE inh | MIN6 prolif | MPTP block | GRIN3A LBD mod
CC1(C(=O)NS(=O)(=O)Cc2cccc(Cl)c2)CCN1C(=O)C1(c2ccc(Cl)cc2)CCC1 (stereo unspecified) | / | -7 | / | 2 | /
COc1ccccc1-c1cc(C(=O)NC(C)C)no1 | 2 | 0 | -1 | 0 | -1
COc1ccc(NC(=O)c2cc(C)nc3ccccc23)cc1S(=O)(=O)N1CCOCC1 | / | -6 | 1 | 2 | -2
COc1cccc(Oc2coc3cc(OC(=O)N4CCOCC4)ccc3c2=O)c1 | 2 | 10 | 1 | 2 | 10*
COc1ccc(Br)c2oc(SC)cc(=O)c12 | -13 | -12 | 4 | 2 | 10*
O=C(Cn1c(=O)c(=O)n(Cc2ccccc2)c2ccc(Cl)cc21)NCC1CCCO1 (stereo unspecified) | -8 | -4 | 3 | 1 | -2
Cc1ccc(S(=O)(=O)Nc2ccc(Nc3nccn4c(-c5ccc6ccccc6c5)cnc34)cc2)cc1 | / | 15 | / | 0 | /
CS(=O)(=O)Nc1ccc(C(=O)Nc2ccc3ccccc3c2)cc1 | 2 | -3 | -1 | 1 | 31*
COCCOC(=O)c1c(C)oc2ccc(NS(=O)(=O)c3ccc(C)cc3)cc12 | -7 | 18 | -2 | 2 | -5
Cc1cccc(-n2c(=S)[nH]c3c(oc4ccccc43)c2=O)c1 | -7 | -6 | / | 2 | 1
COc1cccc(NC(=O)CN2C(=O)C3(OCCCO3)c3ccccc32)c1 | -1 | -2 | -3 | -1 | 11*
CC1(C(=O)NS(=O)(=O)C2CC2)CCN(C(=O)c2cccc(Cl)c2)C1 (stereo unspecified) | / | -4 | / | 0 | /
Cn1cc(-c2csc(C(C)(O)c3cccnc3)n2)cn1 (stereo unspecified) | / | -10 | / | 0 | /
O=C(O)c1ccccc1C(=O)c1ccc(N2CCCC2)c([N+](=O)[O-])c1 | -4 | -1 | -3 | 0 | -1
Cn1nc(CC(=O)NC2CCCCCCCCCCC2)c2ccccc2c1=O | -13 | -65 | 0 | 2 | -9
NS(=O)(=O)c1ccc(NC(=O)/C=C/c2ccc3c(c2)OCO3)cc1 | 3 | -1 | 0 | -2 | 12*
COc1cc(OC)cc(-c2nnc(Nc3nc4c(F)cccc4s3)o2)c1 | -8 | 16 | -4 | 25 | -19
CCOc1ccccc1OCc1nn2c(COc3ccccc3)nnc2s1 | -7 | 5 | -2 | -2 | 14*
CN(Cc1ccccc1)Cc1c(O)ccc2ccccc12 | -17 | 7 | 1 | 0 | 2
CC1(C)OC(=O)C2=C(C[C@@H](C3CCCCC3)O[C@@H]2c2ccc(F)cc2)O1 | / | 16 | / | -1 | /
CC(C)Nc1ncnc2c1ncn2[C@H]1CN(Cc2ccc(F)cc2)C[C@@H](CO)O1 | / | -3 | / | -1 | /
O=C(COc1ccc(-n2ccnc2)cc1)Nc1cccc(F)c1 | -18 | -8 | -3 | 20 | 4
O=C(NCc1ccccc1Cl)c1cnccc1C(F)(F)F | -12 | -3 | -2 | -2 | 12*
O=C(N/N=C/c1cccc(O)c1)N/N=C/c1cccc(O)c1 | -6 | 2 | -4 | 0 | 10*
CC(=O)Nc1ccc(SC[C@H](CC(C)C)N2CCN(CC(C)C)CCC2=O)cc1 | 0 | -10 | -4 | 0 | 13*
C[C@]12C(=O)N(c3cccc(Cl)c3)C(=O)N1[C@H]1c3ccccc3OC[C@@H]1[C@H]2c1ccccc1 | -2 | 76* | -7 | 2 | -3
